# Measurements reported in PMC10812921, “Transcriptional Coactivator BOB1 (OBF1, OCA-B) Modulates the Specificity of DNA Recognition by the POU-Domain Factors OCT1 and OCT2 in a Monomeric Configuration”.
# How the values were obtained:
# POU1 (OCT1 POU domain) = POU1 (OCT1 POU domain) (human, UniProt P14859 260-458); experiment: EMSA-SELEX-seq; no BOB1; 20 mM Tris-HCl pH 7.6, 140 mM NaCl, 10% glycerol, 0.5 mM EDTA, 0.05% Triton X-100, 0.1 mg/mL BSA, 0.1 mg/mL poly(dI-dC), 5 mM DTT, room temperature, 20 min; high values mean tight binding; settings: protein: recombinant; dsDNA, one strand shown
# Outline: (§1)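 Binding preference is reported as the percentage of sequenced 8-mers that match a motif pattern. Tagged POU-domain proteins were made in E. coli BL21, purified under denaturing conditions and renatured. A 30 ng portion was combined with 300 ng of a PCR-amplified double-stranded random 35-nt library, with or without 28 ng coactivator protein, in 20 μL Tris–HCl pH 7.6 binding buffer for 20 min at RT. Complex bands were excised from native 6% PAGE, eluted and PCR-amplified over four rounds before Illumina sequencing.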
# POU2 (OCT2 POU domain) = molecular target: T1, POU2 (OCT2 POU domain) (human, UniProt P09086 175-386); experiment: as above; settings: protein: recombinant; dsDNA, one strand shown
# T1 sequence: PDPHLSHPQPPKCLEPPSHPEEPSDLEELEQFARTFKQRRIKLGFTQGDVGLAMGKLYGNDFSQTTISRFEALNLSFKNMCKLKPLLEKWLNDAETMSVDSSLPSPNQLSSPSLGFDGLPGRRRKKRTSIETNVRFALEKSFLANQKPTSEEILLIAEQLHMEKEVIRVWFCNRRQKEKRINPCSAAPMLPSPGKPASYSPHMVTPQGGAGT
# Outline: as §1
# [1] = molecular target: POU1 (OCT1 POU domain);BOB1 (OBF1, OCA-B) (human;human, UniProt P14859;Q16633 260-458;1-256, |); experiment: EMSA-SELEX-seq; with BOB1 (ternary complex band); 20 mM Tris-HCl pH 7.6, 140 mM NaCl, 10% glycerol, 0.5 mM EDTA, 0.05% Triton X-100, 0.1 mg/mL BSA, 0.1 mg/mL poly(dI-dC), 5 mM DTT, room temperature, 20 min; high values mean tight binding; settings: protein: recombinant;recombinant; copies: 1;1; dsDNA, one strand shown
# Outline: as §1
# [2] = molecular target: T2, POU2 (OCT2 POU domain);BOB1 (OBF1, OCA-B) (human;human, UniProt P09086;Q16633 175-386;1-256, |); experiment: as above; settings: protein: recombinant;recombinant; copies: 1;1; dsDNA, one strand shown
# T2 sequence 1: T1 sequence
# T2 sequence 2: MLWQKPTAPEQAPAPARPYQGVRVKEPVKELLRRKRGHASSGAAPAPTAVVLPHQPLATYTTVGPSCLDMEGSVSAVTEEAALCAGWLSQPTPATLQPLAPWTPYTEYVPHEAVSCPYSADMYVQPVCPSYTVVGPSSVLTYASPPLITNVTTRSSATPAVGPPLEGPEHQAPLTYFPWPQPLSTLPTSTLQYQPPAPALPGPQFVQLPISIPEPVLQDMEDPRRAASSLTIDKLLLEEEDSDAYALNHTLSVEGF
# Outline: as §1
# Chain of POU1 (OCT1 POU domain) (P14859 260-458): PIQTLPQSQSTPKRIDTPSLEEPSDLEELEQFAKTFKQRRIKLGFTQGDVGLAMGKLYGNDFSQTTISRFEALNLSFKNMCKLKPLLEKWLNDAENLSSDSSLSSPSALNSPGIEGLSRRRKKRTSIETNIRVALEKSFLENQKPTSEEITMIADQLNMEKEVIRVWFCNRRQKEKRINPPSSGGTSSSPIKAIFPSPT
Sequence,binding signal (POU1 (OCT1 POU domain)),binding signal (POU2 (OCT2 POU domain)),binding signal [1],binding signal [2]
AGCATAAA,0.204 % of ANNNNAAN 8-mers,0.213 % of ANNNNAAN 8-mers,0.0566 % of ANNNNAAN 8-mers,0.0867 % of ANNNNAAN 8-mers
ATAACAAC,0.0252 % of ANNNNAAN 8-mers,0.0391 % of ANNNNAAN 8-mers,0.0222 % of ANNNNAAN 8-mers,0.0347 % of ANNNNAAN 8-mers
ACACAAAC,0.0236 % of ANNNNAAN 8-mers,0.019 % of ANNNNAAN 8-mers,0.0398 % of ANNNNAAN 8-mers,0.0297 % of ANNNNAAN 8-mers
ACTTTAAC,0.032 % of ANNNNAAN 8-mers,0.0345 % of ANNNNAAN 8-mers,0.0304 % of ANNNNAAN 8-mers,0.0355 % of ANNNNAAN 8-mers
AACATAAC,0.0526 % of ANNNNAAN 8-mers,0.0506 % of ANNNNAAN 8-mers,0.0347 % of ANNNNAAN 8-mers,0.033 % of ANNNNAAN 8-mers
AAATTAAT,0.415 % of ANNNNAAN 8-mers,0.478 % of ANNNNAAN 8-mers,0.244 % of ANNNNAAN 8-mers,0.287 % of ANNNNAAN 8-mers
AGGAAAAC,0.0591 % of ANNNNAAN 8-mers,0.0552 % of ANNNNAAN 8-mers,0.0839 % of ANNNNAAN 8-mers,0.0636 % of ANNNNAAN 8-mers
ATGCGAAT,0.124 % of ANNNNAAN 8-mers,0.165 % of ANNNNAAN 8-mers,0.0901 % of ANNNNAAN 8-mers,0.128 % of ANNNNAAN 8-mers
AACAAAAG,0.0522 % of ANNNNAAN 8-mers,0.0518 % of ANNNNAAN 8-mers,0.0741 % of ANNNNAAN 8-mers,0.0454 % of ANNNNAAN 8-mers
AATTAAAG,0.187 % of ANNNNAAN 8-mers,0.22 % of ANNNNAAN 8-mers,0.112 % of ANNNNAAN 8-mers,0.121 % of ANNNNAAN 8-mers
ATGAGAAT,0.101 % of ANNNNAAN 8-mers,0.134 % of ANNNNAAN 8-mers,0.0784 % of ANNNNAAN 8-mers,0.106 % of ANNNNAAN 8-mers
AACTGAAA,0.0358 % of ANNNNAAN 8-mers,0.0386 % of ANNNNAAN 8-mers,0.0382 % of ANNNNAAN 8-mers,0.038 % of ANNNNAAN 8-mers
ACGCAAAG,0.098 % of ANNNNAAN 8-mers,0.061 % of ANNNNAAN 8-mers,0.163 % of ANNNNAAN 8-mers,0.0809 % of ANNNNAAN 8-mers
ACGCGAAT,0.0389 % of ANNNNAAN 8-mers,0.0512 % of ANNNNAAN 8-mers,0.0336 % of ANNNNAAN 8-mers,0.0371 % of ANNNNAAN 8-mers
AGGACAAG,0.0263 % of ANNNNAAN 8-mers,0.0293 % of ANNNNAAN 8-mers,0.0297 % of ANNNNAAN 8-mers,0.0289 % of ANNNNAAN 8-mers
AATTCAAA,0.373 % of ANNNNAAN 8-mers,0.292 % of ANNNNAAN 8-mers,0.438 % of ANNNNAAN 8-mers,0.4 % of ANNNNAAN 8-mers

Sequence,binding signal (POU1 (OCT1 POU domain)),binding signal (POU2 (OCT2 POU domain)),binding signal [1],binding signal [2]
AAGCAAAA,0.142 % of ANNNNAAN 8-mers,0.0898 % of ANNNNAAN 8-mers,0.204 % of ANNNNAAN 8-mers,0.106 % of ANNNNAAN 8-mers
AGCAGAAA,0.0374 % of ANNNNAAN 8-mers,0.0339 % of ANNNNAAN 8-mers,0.0336 % of ANNNNAAN 8-mers,0.0281 % of ANNNNAAN 8-mers
ACATGAAC,0.0244 % of ANNNNAAN 8-mers,0.0334 % of ANNNNAAN 8-mers,0.0304 % of ANNNNAAN 8-mers,0.019 % of ANNNNAAN 8-mers
AGGTAAAC,0.0534 % of ANNNNAAN 8-mers,0.0558 % of ANNNNAAN 8-mers,0.0792 % of ANNNNAAN 8-mers,0.0537 % of ANNNNAAN 8-mers
AATGCAAC,0.0435 % of ANNNNAAN 8-mers,0.0409 % of ANNNNAAN 8-mers,0.046 % of ANNNNAAN 8-mers,0.0413 % of ANNNNAAN 8-mers
ATTCTAAT,0.448 % of ANNNNAAN 8-mers,0.532 % of ANNNNAAN 8-mers,0.12 % of ANNNNAAN 8-mers,0.152 % of ANNNNAAN 8-mers
AAGGCAAT,0.0519 % of ANNNNAAN 8-mers,0.0489 % of ANNNNAAN 8-mers,0.057 % of ANNNNAAN 8-mers,0.0495 % of ANNNNAAN 8-mers
ATAACAAT,0.0622 % of ANNNNAAN 8-mers,0.088 % of ANNNNAAN 8-mers,0.0496 % of ANNNNAAN 8-mers,0.0735 % of ANNNNAAN 8-mers
ATTGCAAG,0.0271 % of ANNNNAAN 8-mers,0.0397 % of ANNNNAAN 8-mers,0.0336 % of ANNNNAAN 8-mers,0.0363 % of ANNNNAAN 8-mers
ATTCTAAC,0.0503 % of ANNNNAAN 8-mers,0.0495 % of ANNNNAAN 8-mers,0.0328 % of ANNNNAAN 8-mers,0.0322 % of ANNNNAAN 8-mers
ACTCAAAT,0.0889 % of ANNNNAAN 8-mers,0.061 % of ANNNNAAN 8-mers,0.127 % of ANNNNAAN 8-mers,0.0768 % of ANNNNAAN 8-mers
AGCTAAAG,0.0278 % of ANNNNAAN 8-mers,0.0282 % of ANNNNAAN 8-mers,0.0289 % of ANNNNAAN 8-mers,0.0256 % of ANNNNAAN 8-mers
AGAGGAAG,0.0358 % of ANNNNAAN 8-mers,0.0432 % of ANNNNAAN 8-mers,0.0441 % of ANNNNAAN 8-mers,0.0413 % of ANNNNAAN 8-mers
ACGAAAAT,0.106 % of ANNNNAAN 8-mers,0.0949 % of ANNNNAAN 8-mers,0.139 % of ANNNNAAN 8-mers,0.0834 % of ANNNNAAN 8-mers
ACTCAAAG,0.0336 % of ANNNNAAN 8-mers,0.0242 % of ANNNNAAN 8-mers,0.0367 % of ANNNNAAN 8-mers,0.0165 % of ANNNNAAN 8-mers
